Source: the supplement of paper PMC10849652
About 8,800 targets were measured; listed, in parts, are those with a hit and a random draw of the rest. About 0.5% of all pairs of compound and target were hits.

What was measured:
Assay in all cases: log2 fold change, soluble protein after heating vs DMSO (PISA); higher = thermal stabilisation; K562 lysate, 10 uM; active = over 0.2 and 3.5 SD of the protein, either way, in both replicates (recomputed)
erlotinib = compound: C#Cc1cccc(Nc2ncnc3cc(OCCOC)c(OCCOC)cc23)c1 [erlotinib]
Procedure, shortened: (§1)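 The values are log-two fold changes in thermal stability compared with solvent controls and come from duplicates. They were obtained by TMTpro 16plex LC-MS/MS, with channel sums equalised, on the supernatant after 21,000xg for 90 min. That supernatant came from crude K562 extract at 1 mg/mL protein treated with 10 μM compound for 30 min, heated for 3 min across 48°C-58°C, pooled and brought to 0.5% NP-40 at 4°C.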

[1] = compound: C/C(=N\NC(=O)C1=CC(=CC=C1)S(=O)(=O)N2CCOCC2)/C3=C(C=CC(=C3)Cl)O
Procedure, shortened: as §1

[2] = compound: C1=CC(=CC=C1C2=NC3=C(N2)C=C(C=C3)C(=O)N)OC4=CC=C(C=C4)Cl
Procedure, shortened: as §1

[3] = compound: C1=CC2=C(C=CC(=C2)/C=C\3/C(=O)NC(=NCC4=CC=CS4)S3)N=C1
Procedure, shortened: as §1

[4] = compound: C1=CC2=NC=CN=C2C=C1/C=C/3\C(=O)NC(=O)S3
Procedure, shortened: as §1

[5] = compound: C1=CC=C(C=C1)C2=NC(=C(N2)C3=CC=NC=C3)C4=CC(=C(C=C4)Cl)O
Procedure, shortened: as §1

[6] = compound: C1=CC=C2C(=C1)C3=NNC4=CC=CC(=C43)C2=O
Procedure, shortened: as §1

[7] = compound: C1CCN(C1)C(=O)NC2=CC=CC(=C2)NC3=NC=C(C(=N3)NCCC4=CN=CN4)Br
Procedure, shortened: as §1

[8] = compound: C1CN(CCC1(CC2=CC=C(C=C2)Cl)N)C3=NC=NC4=C3C=CN4
Procedure, shortened: as §1

IRAK-1-4 Inhibitor I = compound: C1COCCN1CCN2C3=CC=CC=C3N=C2NC(=O)C4=CC(=CC=C4)[N+](=O)[O-] [IRAK-1-4 Inhibitor I]
Procedure, shortened: as §1

ibrutinib = compound: C=CC(=O)N1CCC[C@@H](n2nc(-c3ccc(Oc4ccccc4)cc3)c3c(N)ncnc32)C1 [ibrutinib]
Procedure, shortened: as §1

[9] = compound: CC(=O)c1cnc2ccc(-c3cc(Cl)c(O)c(Cl)c3)nc2c1N[C@H]1CC[C@H](CN(C)C)CC1
Procedure, shortened: as §1

ralimetinib = compound: CC(C)(C)Cn1c(N)nc2ccc(-c3[nH]c(C(C)(C)C)nc3-c3ccc(F)cc3)nc21 [ralimetinib]
Procedure, shortened: as §1

[10] = compound: CC(C)(O)CC(=O)NCCn1ccc2ncnc(Nc3ccc(Oc4cccc(C(F)(F)F)c4)c(Cl)c3)c21
Procedure, shortened: as §1

[11] = compound: CC(C)C1=C2N=C(C=C(N2N=C1)NCC3=CC=CC=C3)NCCCCCCN
Procedure, shortened: as §1

[12] = compound: CC1=C(C(CC(=O)N1)C2=CC=C(C=C2)C(F)(F)F)C(=O)NC3=C(C=C4C(=C3)C=NN4)F
Procedure, shortened: as §1

[13] = compound: CC1=C(C2=C(C=C1)C(=O)C3=CC=CC=C3N2CCCN)C
Procedure, shortened: as §1

[14] = compound: CC1=C(C=C(C=C1)NC(=O)C2=CC(=CC=C2)C(C)(C)C#N)NC3=CC4=C(C=C3)N=CN(C4=O)C
Procedure, shortened: as §1

[15] = compound: CC1=C(C=C(C=C1)NC(=O)C2=CC(=CC=C2)N(C)C)NC(=O)C3=CC=C(C=C3)O
Procedure, shortened: as §1

[16] = compound: CC1=CC=C(C=C1)SC2=C3C=C(SC3=CN=C2)C(=O)N
Procedure, shortened: as §1

Measured: log2 fold change

EIF3I (UniProt Q13347)
inactive: erlotinib 0.013 | [1] 0.033 | [2] -0.029 | [3] 0.001 | [4] 0.022 | [5] 0 | [6] -0.026 | [7] 0.004 | [8] -0.007 | IRAK-1-4 Inhibitor I -0.039 | ibrutinib 0.018 | [9] -0.019 | ralimetinib 0.035 | [10] 0.046 | [11] 0.032 | [12] 0.003 | [13] 0.013 | [14] 0.009 | [15] 0.056 | [16] 0.022

FREM2 (UniProt Q5SZK8)
inactive: erlotinib 0.015 | [1] -0.095 | [2] -0.109 | [3] -0.065 | [4] 0.047 | [5] 0.008 | [6] -0.051 | [7] -0.02 | [8] -0.021 | IRAK-1-4 Inhibitor I 0.009 | ibrutinib -0.062 | [9] 0.024 | ralimetinib -0.014 | [10] -0.042 | [11] -0.024 | [12] -0.06 | [13] -0.01 | [14] 0.079 | [15] 0.035 | [16] -0.073

FKBP1A (UniProt P62942)
Sequence of UniProt P62942 (P62942 whole entry, looked up): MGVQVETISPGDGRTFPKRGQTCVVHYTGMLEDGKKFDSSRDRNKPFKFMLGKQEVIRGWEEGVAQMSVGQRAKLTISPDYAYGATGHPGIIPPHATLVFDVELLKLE
inactive: erlotinib -0.024 | [1] 0.063 | [2] 0.015 | [3] -0.061 | [4] 0 | [5] 0.024 | [6] 0.091 | [7] -0.044 | [8] 0.062 | IRAK-1-4 Inhibitor I 0.071 | ibrutinib 0.083 | [9] -0.103 | ralimetinib 0.188 | [10] -0.054 | [11] 0.049 | [12] -0.022 | [13] -0.013 | [14] 0.084 | [15] 0.018 | [16] 0.187

FHOD1 (UniProt Q9Y613)
Sequence of UniProt Q9Y613 (Q9Y613 whole entry, looked up): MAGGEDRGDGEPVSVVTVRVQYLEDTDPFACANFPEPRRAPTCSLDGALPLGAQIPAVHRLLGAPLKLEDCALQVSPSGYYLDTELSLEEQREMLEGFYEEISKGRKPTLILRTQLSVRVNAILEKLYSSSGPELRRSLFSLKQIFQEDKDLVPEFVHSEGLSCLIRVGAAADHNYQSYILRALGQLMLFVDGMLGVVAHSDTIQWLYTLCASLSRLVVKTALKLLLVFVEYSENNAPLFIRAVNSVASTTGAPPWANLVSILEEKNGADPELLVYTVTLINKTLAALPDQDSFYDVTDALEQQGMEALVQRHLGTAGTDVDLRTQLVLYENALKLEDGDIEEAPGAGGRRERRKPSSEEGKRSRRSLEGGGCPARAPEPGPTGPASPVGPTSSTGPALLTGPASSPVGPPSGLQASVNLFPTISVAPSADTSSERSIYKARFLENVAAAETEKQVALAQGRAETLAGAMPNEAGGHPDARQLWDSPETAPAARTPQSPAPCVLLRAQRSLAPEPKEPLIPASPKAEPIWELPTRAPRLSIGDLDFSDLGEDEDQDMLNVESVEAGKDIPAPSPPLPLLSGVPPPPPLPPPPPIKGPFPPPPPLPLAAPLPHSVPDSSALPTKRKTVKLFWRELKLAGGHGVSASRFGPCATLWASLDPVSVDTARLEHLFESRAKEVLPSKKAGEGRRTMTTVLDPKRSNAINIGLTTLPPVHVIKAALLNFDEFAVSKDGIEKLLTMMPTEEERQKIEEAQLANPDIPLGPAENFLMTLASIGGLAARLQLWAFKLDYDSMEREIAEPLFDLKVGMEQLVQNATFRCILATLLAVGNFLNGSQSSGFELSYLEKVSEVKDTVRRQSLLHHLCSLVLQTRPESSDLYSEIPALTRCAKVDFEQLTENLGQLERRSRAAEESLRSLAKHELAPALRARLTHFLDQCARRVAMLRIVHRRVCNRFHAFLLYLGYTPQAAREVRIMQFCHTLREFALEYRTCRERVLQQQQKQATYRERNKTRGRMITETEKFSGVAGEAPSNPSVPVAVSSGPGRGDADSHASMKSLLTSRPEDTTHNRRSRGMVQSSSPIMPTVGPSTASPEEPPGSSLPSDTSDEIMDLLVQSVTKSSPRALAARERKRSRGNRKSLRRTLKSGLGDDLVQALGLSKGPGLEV
inactive: erlotinib 0.005 | [1] 0.021 | [2] 0 | [3] 0.048 | [4] -0.02 | [5] -0.011 | [6] -0.016 | [7] -0.011 | [8] -0.009 | IRAK-1-4 Inhibitor I -0.008 | ibrutinib 0.001 | [9] 0.03 | ralimetinib 0.041 | [10] -0.019 | [11] -0.002 | [12] -0.006 | [13] 0.006 | [14] 0.003 | [15] 0.025 | [16] -0.004

GATAD2A isoform 3 (UniProt Q86YP4)
Sequence of UniProt Q86YP4 (Q86YP4 whole entry, looked up): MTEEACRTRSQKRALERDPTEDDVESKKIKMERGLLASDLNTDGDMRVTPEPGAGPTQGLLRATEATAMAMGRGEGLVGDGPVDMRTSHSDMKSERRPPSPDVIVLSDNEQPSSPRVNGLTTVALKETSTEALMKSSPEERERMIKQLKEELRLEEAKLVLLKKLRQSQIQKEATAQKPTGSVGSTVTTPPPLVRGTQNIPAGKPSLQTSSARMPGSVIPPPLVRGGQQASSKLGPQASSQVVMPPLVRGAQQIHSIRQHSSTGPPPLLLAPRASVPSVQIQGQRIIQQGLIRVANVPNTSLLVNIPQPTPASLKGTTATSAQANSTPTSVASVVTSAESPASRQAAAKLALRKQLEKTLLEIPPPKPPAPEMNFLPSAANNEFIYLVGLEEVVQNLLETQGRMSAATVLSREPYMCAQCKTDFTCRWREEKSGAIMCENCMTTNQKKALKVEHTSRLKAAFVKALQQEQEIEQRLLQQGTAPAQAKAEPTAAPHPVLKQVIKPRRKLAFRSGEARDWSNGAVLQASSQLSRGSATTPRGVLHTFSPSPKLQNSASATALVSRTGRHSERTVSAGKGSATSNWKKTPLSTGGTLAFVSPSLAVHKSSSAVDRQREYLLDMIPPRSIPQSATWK
inactive: erlotinib 0.012 | [1] -0.124 | [2] -0.003 | [3] -0.034 | [4] 0.003 | [5] -0.002 | [6] -0.035 | [7] -0.037 | [8] 0.034 | IRAK-1-4 Inhibitor I -0.016 | ibrutinib 0.017 | [9] 0.008 | ralimetinib 0.023 | [10] 0.01 | [11] 0.012 | [12] -0.004 | [13] 0.005 | [14] 0.01 | [15] 0.016 | [16] -0.005

ESYT2 (UniProt H7BXI1)
inactive: erlotinib -0.056 | [1] 0.037 | [2] -0.017 | [3] 0.042 | [4] -0.025 | [5] -0.022 | [6] -0.076 | [7] -0.005 | [8] -0.008 | IRAK-1-4 Inhibitor I 0.019 | ibrutinib 0.035 | [9] -0.022 | ralimetinib 0.003 | [10] -0.039 | [11] -0.04 | [12] 0.046 | [13] 0.05 | [14] 0.015 | [15] -0.025 | [16] -0.044

ENGASE (UniProt Q8NFI3)
inactive: erlotinib 0.036 | [1] 0 | [2] 0.043 | [3] -0.069 | [4] 0.008 | [5] 0.002 | [6] -0.04 | [7] 0.009 | [8] 0.043 | IRAK-1-4 Inhibitor I 0.007 | ibrutinib 0.019 | [9] 0.019 | ralimetinib -0.02 | [10] 0.012 | [11] -0.02 | [12] -0.002 | [13] 0.012 | [14] -0.046 | [15] 0.067 | [16] 0

EDC3 (UniProt Q96F86)
inactive: erlotinib -0.008 | [1] -0.01 | [2] -0.023 | [3] -0.02 | [4] -0.031 | [5] 0.035 | [6] -0.011 | [7] -0.027 | [8] -0.013 | IRAK-1-4 Inhibitor I 0 | ibrutinib 0.038 | [9] 0.016 | ralimetinib 0.004 | [10] 0.001 | [11] 0.046 | [12] 0.039 | [13] -0.014 | [14] 0.009 | [15] 0.019 | [16] -0.023

EEFSEC (UniProt P57772)
inactive: erlotinib -0.006 | [1] 0.054 | [2] -0.044 | [3] -0.022 | [4] 0.006 | [5] -0.044 | [6] -0.054 | [7] -0.025 | [8] -0.007 | IRAK-1-4 Inhibitor I -0.024 | ibrutinib 0.031 | [9] -0.03 | ralimetinib 0.019 | [10] -0.013 | [11] -0.025 | [12] -0.011 | [13] 0.005 | [14] 0.011 | [15] 0.039 | [16] 0.006

EXOC3 (UniProt O60645)
Sequence of UniProt O60645 (O60645 whole entry, looked up): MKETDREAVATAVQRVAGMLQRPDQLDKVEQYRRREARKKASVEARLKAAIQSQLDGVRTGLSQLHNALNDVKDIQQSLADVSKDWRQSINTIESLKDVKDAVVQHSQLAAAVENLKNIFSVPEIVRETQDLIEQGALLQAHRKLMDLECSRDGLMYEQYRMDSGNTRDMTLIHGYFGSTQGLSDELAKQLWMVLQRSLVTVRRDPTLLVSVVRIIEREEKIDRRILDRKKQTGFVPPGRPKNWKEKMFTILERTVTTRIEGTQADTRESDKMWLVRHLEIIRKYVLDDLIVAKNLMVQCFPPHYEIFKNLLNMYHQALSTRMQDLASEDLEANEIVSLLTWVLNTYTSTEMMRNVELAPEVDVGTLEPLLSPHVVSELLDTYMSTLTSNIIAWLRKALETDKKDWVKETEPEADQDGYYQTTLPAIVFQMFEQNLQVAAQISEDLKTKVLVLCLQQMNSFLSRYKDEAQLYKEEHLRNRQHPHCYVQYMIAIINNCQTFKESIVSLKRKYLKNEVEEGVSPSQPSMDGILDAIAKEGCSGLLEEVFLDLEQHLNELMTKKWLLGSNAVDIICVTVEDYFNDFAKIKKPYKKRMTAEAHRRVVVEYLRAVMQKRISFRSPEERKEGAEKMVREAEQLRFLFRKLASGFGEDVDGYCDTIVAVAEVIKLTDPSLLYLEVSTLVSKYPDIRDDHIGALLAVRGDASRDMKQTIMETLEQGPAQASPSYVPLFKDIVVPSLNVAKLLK
inactive: erlotinib 0.033 | [1] 0.027 | [2] 0.006 | [3] 0.033 | [4] 0.039 | [5] 0.011 | [6] -0.04 | [7] 0.018 | [8] -0.001 | IRAK-1-4 Inhibitor I 0.013 | ibrutinib -0.029 | [9] -0.012 | ralimetinib 0.025 | [10] 0.048 | [11] 0.025 | [12] 0 | [13] -0.042 | [14] 0.037 | [15] 0.067 | [16] 0.004

ELF2 (UniProt Q15723)
Sequence of UniProt Q15723 (Q15723 whole entry, looked up): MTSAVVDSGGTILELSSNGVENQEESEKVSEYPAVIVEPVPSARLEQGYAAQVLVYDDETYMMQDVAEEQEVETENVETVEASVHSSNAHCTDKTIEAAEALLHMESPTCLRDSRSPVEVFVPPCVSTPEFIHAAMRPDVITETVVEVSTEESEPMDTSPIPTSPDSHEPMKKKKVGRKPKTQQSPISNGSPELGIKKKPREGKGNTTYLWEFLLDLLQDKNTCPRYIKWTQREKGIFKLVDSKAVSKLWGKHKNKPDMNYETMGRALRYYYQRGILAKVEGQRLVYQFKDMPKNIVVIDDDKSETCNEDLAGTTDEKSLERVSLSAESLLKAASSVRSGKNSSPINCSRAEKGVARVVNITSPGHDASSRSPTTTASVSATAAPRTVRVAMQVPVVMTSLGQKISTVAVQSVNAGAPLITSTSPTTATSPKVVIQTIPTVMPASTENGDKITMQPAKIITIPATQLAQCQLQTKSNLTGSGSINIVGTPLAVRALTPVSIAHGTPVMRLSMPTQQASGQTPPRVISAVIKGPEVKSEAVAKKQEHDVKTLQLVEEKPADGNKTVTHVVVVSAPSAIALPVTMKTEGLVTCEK
inactive: erlotinib 0.023 | [1] -0.136 | [2] 0.059 | [3] -0.068 | [4] 0.07 | [5] -0.036 | [6] -0.056 | [7] 0.009 | [8] -0.022 | IRAK-1-4 Inhibitor I -0.01 | ibrutinib 0.07 | [9] 0.116 | ralimetinib 0.013 | [10] -0.038 | [11] 0.006 | [12] -0.017 | [13] -0.066 | [14] 0.035 | [15] 0.022 | [16] -0.028

FUBP3 (UniProt Q96I24)
Sequence of UniProt Q96I24 (Q96I24 whole entry, looked up): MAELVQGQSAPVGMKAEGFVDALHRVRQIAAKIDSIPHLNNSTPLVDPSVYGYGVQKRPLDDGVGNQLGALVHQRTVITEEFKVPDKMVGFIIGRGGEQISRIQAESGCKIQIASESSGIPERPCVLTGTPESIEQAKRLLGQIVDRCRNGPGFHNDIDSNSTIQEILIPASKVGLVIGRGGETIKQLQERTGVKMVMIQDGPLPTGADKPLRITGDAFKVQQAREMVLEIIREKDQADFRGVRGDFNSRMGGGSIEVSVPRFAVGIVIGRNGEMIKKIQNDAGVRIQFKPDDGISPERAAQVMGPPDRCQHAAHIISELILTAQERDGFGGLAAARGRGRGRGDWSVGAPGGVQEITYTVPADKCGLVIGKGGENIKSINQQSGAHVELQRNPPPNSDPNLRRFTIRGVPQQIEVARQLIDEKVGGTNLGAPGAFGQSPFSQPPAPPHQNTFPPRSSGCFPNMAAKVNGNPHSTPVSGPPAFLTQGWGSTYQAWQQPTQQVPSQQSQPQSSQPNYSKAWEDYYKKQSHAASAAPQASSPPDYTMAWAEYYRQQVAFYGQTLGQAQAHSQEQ
inactive: erlotinib -0.023 | [1] 0.003 | [2] 0.04 | [3] 0.007 | [4] -0.009 | [5] -0.141 | [6] -0.033 | [7] -0.038 | [8] 0.003 | IRAK-1-4 Inhibitor I 0.023 | ibrutinib 0.024 | [9] 0.002 | ralimetinib 0.021 | [10] -0.051 | [11] 0.014 | [12] -0.018 | [13] 0.072 | [14] -0.149 | [15] -0.003 | [16] -0.018

GGA2 (UniProt Q9UJY4)
Sequence of UniProt Q9UJY4 (Q9UJY4 whole entry, looked up): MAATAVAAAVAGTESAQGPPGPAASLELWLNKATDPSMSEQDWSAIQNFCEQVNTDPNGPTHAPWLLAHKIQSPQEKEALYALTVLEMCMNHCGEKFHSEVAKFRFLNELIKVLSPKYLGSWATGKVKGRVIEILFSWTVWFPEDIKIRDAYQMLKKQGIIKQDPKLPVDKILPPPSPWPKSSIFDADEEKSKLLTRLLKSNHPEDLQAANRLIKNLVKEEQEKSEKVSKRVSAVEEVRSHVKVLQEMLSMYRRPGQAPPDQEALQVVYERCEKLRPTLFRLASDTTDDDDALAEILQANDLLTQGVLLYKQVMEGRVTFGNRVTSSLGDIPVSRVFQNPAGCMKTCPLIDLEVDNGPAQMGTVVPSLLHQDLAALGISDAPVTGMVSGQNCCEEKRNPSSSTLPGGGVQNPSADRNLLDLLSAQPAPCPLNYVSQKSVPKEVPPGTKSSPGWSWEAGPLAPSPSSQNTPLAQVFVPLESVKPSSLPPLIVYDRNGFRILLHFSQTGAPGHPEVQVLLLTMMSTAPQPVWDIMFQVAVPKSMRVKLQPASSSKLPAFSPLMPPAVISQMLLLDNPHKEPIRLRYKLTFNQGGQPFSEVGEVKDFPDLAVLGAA
inactive: erlotinib -0.014 | [1] 0.042 | [2] 0.064 | [3] 0.016 | [4] 0.019 | [5] 0.014 | [6] -0.054 | [7] 0.074 | [8] 0.034 | IRAK-1-4 Inhibitor I 0.01 | ibrutinib -0.007 | [9] 0 | ralimetinib 0.026 | [10] -0.01 | [11] -0.062 | [12] 0.099 | [13] 0.01 | [14] -0.024 | [15] 0.031 | [16] -0.021

EXOC4 (UniProt Q96A65)
inactive: erlotinib 0.031 | [1] 0.034 | [2] -0.065 | [3] 0.031 | [4] 0.012 | [5] -0.015 | [6] -0.026 | [7] -0.011 | [8] 0.011 | IRAK-1-4 Inhibitor I -0.009 | ibrutinib -0.004 | [9] -0.011 | ralimetinib 0.014 | [10] -0.031 | [11] -0.003 | [12] -0.013 | [13] 0.022 | [14] -0.031 | [15] 0.02 | [16] 0.002

EXTL2 (UniProt Q9UBQ6)
Sequence of UniProt Q9UBQ6 (Q9UBQ6 whole entry, looked up): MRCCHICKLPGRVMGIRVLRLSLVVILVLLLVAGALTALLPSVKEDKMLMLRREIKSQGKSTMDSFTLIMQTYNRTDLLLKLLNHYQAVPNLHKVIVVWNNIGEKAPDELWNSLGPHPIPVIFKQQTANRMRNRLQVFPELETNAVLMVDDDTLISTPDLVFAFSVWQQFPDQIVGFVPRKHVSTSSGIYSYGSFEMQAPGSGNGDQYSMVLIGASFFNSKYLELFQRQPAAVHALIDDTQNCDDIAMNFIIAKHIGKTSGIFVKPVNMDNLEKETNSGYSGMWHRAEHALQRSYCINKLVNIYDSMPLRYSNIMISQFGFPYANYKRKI
inactive: erlotinib -0.02 | [1] -0.037 | [2] 0.072 | [3] 0.103 | [4] -0.443 | [5] 0 | [6] 0.092 | [7] 0.003 | [8] -0.007 | IRAK-1-4 Inhibitor I -0.049 | ibrutinib 0.217 | [9] -0.056 | ralimetinib -0.015 | [10] 0 | [11] -0.077 | [12] 0.021 | [13] -0.146 | [14] 0.014 | [15] -0.04 | [16] -0.071

DTYMK (UniProt P23919)
Sequence of UniProt P23919 (P23919 whole entry, looked up): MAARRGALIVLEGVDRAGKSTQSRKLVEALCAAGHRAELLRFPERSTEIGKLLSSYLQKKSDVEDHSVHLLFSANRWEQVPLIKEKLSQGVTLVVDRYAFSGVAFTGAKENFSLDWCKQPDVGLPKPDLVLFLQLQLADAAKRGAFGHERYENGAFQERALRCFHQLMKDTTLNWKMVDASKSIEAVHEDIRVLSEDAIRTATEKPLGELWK
inactive: erlotinib -0.013 | [1] 0.025 | [2] 0.01 | [3] -0.017 | [4] 0.024 | [5] -0.016 | [6] 0.004 | [7] 0.01 | [8] -0.027 | IRAK-1-4 Inhibitor I -0.028 | ibrutinib 0.027 | [9] -0.018 | ralimetinib 0.049 | [10] -0.015 | [11] 0.023 | [12] -0.035 | [13] -0.005 | [14] -0.017 | [15] 0.038 | [16] -0.002
